Assay outcomes: PubChem, Sanford-Burnham Center for Chemical Genomics
tim23-1 inh – growth inhibitors of tim23-1 mutant yeast | inhibition, % at 20 µM | S. cerevisiae tim23-1 growth, BacTiter-Glo luminescence, 24 h | AID 463212 | actives 1.3% (n = 330,000);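 active = growth inhibition of the mutant yeast at or above 50%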;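 note: temperature-sensitive mutant grown at 25 °C; plate controls were DMSO-treated mutant yeast for no effect and medium wells lacking yeast for full effect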
NALP3 yeast inh – NALP3 inhibition in yeast; Yeast reconstituted NLRP3/ASC/caspase-1, beta-gal luminescence, 24 h; inhibition, % at 10 µM; actives 0.39% (n = 330,000);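 active = inhibition of 50% or more; inactive = inhibition below 50%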;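 note: plate controls were induced DMSO wells for no effect and uninduced yeast grown without galactose for full effect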
NALP1 inh – inhibitors of NALP1 inflammasome in yeast | S. cerevisiae NALP1/ASC/caspase-1 growth, X-gal OD620, 72 h | inhibition, % at 10 µM | actives 0.61% (n = 280,000) | AID 2071; in the data active = inhibition mostly above about 24%, no sharp cut-off; inactive = mostly below about 32%
TIM10 inh – TIM10 yeast growth inhibition. AID 463195. actives 1.4% (n = 330,000). inhibition, % at 10 µM. S. cerevisiae TIM10 strain growth, BacTiter-Glo luminescence, 24 h;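 active = inhibition of 40% or more at the single tested concentration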;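 note: wild-type TIM10 isogenic control strain grown at permissive 25 °C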
tim10-1 inh – inhibits growth of tim10-1 mutant yeast; S. cerevisiae tim10-1 ts strain growth, BacTiter-Glo, 24 h; inhibition, % at 20 µM; actives 2.2% (n = 330,000); AID 463190;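 active = inhibition of at least 40%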;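 note: mutant grown at 25 °C; 0% = DMSO wells with yeast and 100% = wells holding no yeast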
tim10-1 confirm – tim10-1 yeast growth inhibition, confirmed. shares compounds with tim10-1 inh. S. cerevisiae tim10-1 ts strain growth, BacTiter-Glo, 24 h. inhibition, % at 20 µM. actives 56% (n = 7,400). AID 463213;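 active = inhibition of yeast growth at or above a set limit in either of two repeat tests at 20 µM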;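 note: tim10-1 mutant grown at permissive 25 °C to find synthetic lethal compounds; 0% = DMSO yeast wells and 100% = medium wells without yeast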
* hit, by the source's call; nt = no result given. In the library only some 4% were active in any assay of this set; here they are far more common.

SMILES	tim23-1 inh	NALP3 yeast inh	NALP1 inh	TIM10 inh	tim10-1 inh	tim10-1 confirm
Nc1ccc(-n2cc(-c3ccccc3)[nH]c2=S)cc1	32.9	22.2	-4.5	21.4	36.6	nt
CC(C)Oc1ccc(Cl)cc1Nc1nc(NCCO)nc(N2CCCC2)n1	40.3	22.2	nt	14.5	41.0*	7.6
CC12C(=O)N(c3cccc(OC(=O)c4ccco4)c3)C(=O)C1C1c3ccccc3C2c2ccccc21 (centres undefined)	38.7	12.5	-6.5	20.0	42.3*	24.8
O=C(NCc1cccnc1)c1ccc(-c2cc(Cl)ccc2Cl)o1	32.6	16.6	13.8	15.0	40.2*	29.9
CN(CCc1ccccn1)C1CC(=O)N(c2ccc(Cl)cc2)C1=O (centres undefined)	23.2	24.1	18.5	4.4	40.5*	34.2*
COC(=O)c1ccc(COn2nnc3ccccc32)cc1	-2.0	27.9	6.9	-4.5	-2.4	nt
FC(F)(F)c1nnc(Nc2ccc(Cl)cc2)s1	19.7	-10.5	nt	-8.8	26.2	nt
CC(=O)c1c(C)[nH]c(C(=O)N(C)CC(=O)Nc2ccc(Cl)c(C(F)(F)F)c2)c1C	6.8	6.5	4.7	5.8	4.0	nt
CCc1nn(C(C)C(=O)NC2CCCCCC2)c(=O)c2cc3occc3n12 (centres undefined)	34.1	-2.6	17.2	4.1	41.4*	-6.9
COc1ccc(NC(=S)N(CCCOC(C)C)C2CCN(C(C)=O)CC2)cc1Cl	25.1	-1.2	1.1	3.7	17.4	nt
Cc1cc(C(F)(F)F)n2nc(-c3cnn(C)c3C(F)(F)F)c(Br)c2n1	43.2	11.5	9.1	23.3	40.8*	30.1
Cc1csc(NC(=O)c2nc(-c3ccccc3)n(-c3ccccc3)n2)n1	47.6	7.8	-18.9	22.6	51.0*	41.4*
CCNC(=S)N1CCC(C(N)=O)CC1	12.9	8.1	nt	-9.9	9.8	nt
CCOC(=O)C1CCCN(C(=O)c2ccc3c(c2)N(Cc2ccccc2)C(=O)c2ccccc2S3=O)C1 (centres undefined)	14.3	17.6	11.3	18.8	-3.3	nt
O=C(CCS(=O)(=O)Cc1ccccc1)N1CCc2ccccc2C1	46.0	17.5	6.8	27.6	47.1*	40.0*
O=C(NCc1ccc2c(c1)OCO2)c1nc(S(=O)(=O)Cc2ccccc2F)ncc1Cl	36.5	18.9	7.0	-21.0	-17.2	nt
CN(C)c1ccc(P(=O)(OCc2ccccc2)C(O)c2ccc(Br)cc2)cc1 (centres undefined)	15.6	10.7	nt	28.0	25.2	nt
COc1ccccc1CNC(=O)CN(C)S(=O)(=O)c1ccc2c(c1)n(C)c(=O)c(=O)n2C	8.7	9.8	10.7	-10.3	16.5	nt
NC(=O)c1cc[n+](Cc2ccccc2Cl)cc1	-0.1	3.7	-5.8	9.4	8.5	nt
CCn1c(SCC(=O)NNC(=O)c2ccc(C)cc2)nnc1C1CC1	-4.4	7.3	12.2	-14.8	0.9	nt
O=C(COC(=O)C1(c2ccc(Cl)cc2)CCCC1)Nc1ncc(C(F)(F)F)cc1Cl	23.9	-4.9	15.0	10.4	41.9*	9.5
COc1cc2c3c(c1)/C(=C1/SC(NC(C)=O)=NC1=O)C(=O)N3C(C)(C)C=C2C	45.1	10.4	8.3	29.8	62.5*	56.2*
CO/N=C(\c1nonc1N)N1CCN(c2ccc([N+](=O)[O-])cc2Cl)CC1	15.7	32.9	13.2	8.4	25.3	nt
Cc1nc2sc3c(=O)[nH]nnc3c2c(C)c1Br	42.7	14.1	9.0	7.5	42.3*	30.9
COc1ccccc1CNC(=O)C(C)NS(=O)(=O)c1ccc(Br)cc1 (centres undefined)	5.8	6.1	2.3	-17.8	1.1	nt
SMILES	tim23-1 inh	NALP3 yeast inh	NALP1 inh	TIM10 inh	tim10-1 inh	tim10-1 confirm
CC(C)OC(=O)CSc1nnc(-c2cnccn2)n1Cc1ccco1	11.1	5.7	19.9	8.6	9.4	nt
COc1cc(/C=C(/C#N)C(=O)Nc2ccccc2)c(Br)cc1OCc1ccc(C(=O)O)cc1	42.3	-54.5	nt	30.7	42.7*	39.9*
COc1cc(C(=O)NCC(c2ccc(F)cc2)N2CCOCC2)ccc1OCc1ccccc1Cl (centres undefined)	27.6	17.3	nt	29.1	24.6	nt
CCCCN1C(=N)N([C@@H](CCC)CN2CCC[C@H]2CN2C(N)=NC[C@H]2C(C)C)C[C@H]1[C@H](C)CC	-12.4	0.1	nt	2.0	-0.3	nt
Oc1ccc(/C=N/NC(=S)N/N=C/c2ccc(O)cc2)cc1	43.5	6.7	16.8	30.0	41.3*	30.6
Cc1nn(CCCC(=O)NCc2ccc(F)cc2)c(=O)c2nccn12	8.4	3.5	9.4	0.7	0.5	nt
CC(C)(C)Sc1ccc(/C=N/O)cc1[N+](=O)[O-]	27.3	6.6	8.5	1.6	20.2	nt
Cc1cc(C)c2sc(C)[n+](CCCS(=O)(=O)[O-])c2c1	3.5	-12.6	-19.8	-4.6	-0.6	nt
Cc1cc(OCCN2CCN(S(=O)(=O)c3ccccc3F)CC2)ccc1C(C)C	26.4	19.4	nt	20.5	42.6*	26.1
O=C(O)/C=C/c1cnc2ccccc2c1	-0.9	-8.2	-6.0	-13.1	-9.4	nt
COc1cccc(NC(=O)CSc2nc3ccccc3cc2Cc2ccccc2)c1	0.1	12.7	2.4	8.6	15.1	nt
O=C(O)CCNC(=O)CCCn1nnc2ccccc2c1=O	7.1	-5.8	4.7	-22.6	2.3	nt
Cc1cc(C)n(-c2nc(NCCCO)c3c4c(sc3n2)CCCC4)n1	39.1	22.8	7.2	27.1	50.4*	26.6
NC(=O)c1cc([N+](=O)[O-])ccc1NCc1cnccn1	1.8	2.7	nt	-5.7	-23.9	nt
Nc1c(C(=O)c2ccccc2)sc2snc(SCC(=O)c3ccccc3)c12	27.9	24.8	11.7	18.3	62.2*	66.5*
Cc1ccnc(Sc2ccc([N+](=O)[O-])cc2[N+](=O)[O-])n1	39.7	16.1	-15.1	25.8	59.2*	52.7*
CCOC(=O)C1=C(CS(=O)(=O)c2ccc(F)cc2)NC(=O)NC1c1cc(OC)c(O)c(OC)c1 (centres undefined)	-5.8	4.4	10.8	-10.3	13.7	nt
CC1=C/C(=C(\c2cc(C)c(O)c(Br)c2)c2ccccc2S(=O)(=O)O)C=C(Br)C1=O	45.6	28.4	4.3	32.8	46.2*	44.2*
Cc1nc2ccc(S(=O)(=O)Nc3cccc(-c4nc5cccnc5s4)c3C)cc2s1	38.8	27.2	28.8	5.3	34.7	nt
CCCCc1ccc(NC(=S)NCc2cccc(OC)c2)cc1	17.4	13.3	-0.4	32.6	43.7*	29.7
CCOc1ccccc1N(CC(=O)NC1CCCCC1)S(=O)(=O)c1ccc(C)cc1	24.0	10.7	4.9	-3.1	28.3	nt
CN(Cc1c(F)cccc1Cl)C(=O)c1ccc2ccccc2n1	25.4	29.2	8.8	9.3	17.5	nt
Cc1noc(C(=O)Nc2cccc(O)c2)c1Cl	2.8	2.3	nt	-2.8	-20.3	nt
COc1ccc(C2CC(=O)C(C=NCCN3CCNCC3)=C(O)C2)cc1OC (centres undefined)	nt	nt	-7.5	nt	nt	nt
CCN(CC)S(=O)(=O)c1ccc(OC)c(NC(=O)c2cc(=O)[nH]c3ccccc23)c1	6.9	3.2	-8.7	5.3	12.2	nt
O=C(CN1C(=O)NC2(CCCCC2)C1=O)Nc1ccccc1N1CCCC1	3.7	20.6	nt	1.0	9.4	nt
COc1ccc(Nc2nc(N)c(C(=O)c3ccc(OC)cc3)s2)cc1	36.6	15.7	11.0	20.3	43.6*	0.1
NC(=S)Cc1nc(-c2ccccc2)cs1	42.4	1.3	10.6	38.6	51.0*	44.0*
